Experimental data: PubChem BioAssay (EPA / NIEHS)
The source made the active and inactive calls. The calls were made as follows: active = hit-call score of the fitted dose curve at least 0.9, where 1 is the maximum; inactive = score below 0.9.

Legend:
Conditions in all cases: mRNA level, 48 h; actives raise or lower the signal
[1] = read-out: Glutathione S-Transferase (GSTA2), GSTA2 (gene 2939); test: LTEA_HepaRG_GSTA2: Life Technologies and Expression Analysis (LTEA) Assay for Glutathione S-Transferase (GSTA2) using HepaRG (AID 2283497)
Summary of the method: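 HepaRG, 48 h dosing, 8-pt half-log CRC from 100 uM, 0.5% DMSO vehicle, n=2; RNA → Fluidigm TaqMan qRT-PCR; GSTA2 vs ACTB/GAPDH/POLR2A; gain/loss fit vs DMSO.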

[2] = read-out: growth arrest and DNA damage 45 (GADD45G), GADD45G (gene 10912); test: LTEA_HepaRG_GADD45G: Life Technologies and Expression Analysis (LTEA) Assay for growth arrest and DNA damage 45 (GADD45G) using HepaRG (AID 2283499)
Summary of the method: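 HepaRG, 48 h exposure, top 100 uM, half-log 8-point series, 0.5% DMSO vehicle, duplicates. Readout: GADD45G transcript by qRT-PCR (Fluidigm array), housekeeping-normalised (ACTB/GAPDH/POLR2A). Bidirectional curve fit vs DMSO baseline.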

[3] = read-out: Glutamate-cysteine ligase regulatory (GCLM), GCLM (gene 2730); test: LTEA_HepaRG_GCLM: Life Technologies and Expression Analysis (LTEA) Assay for Glutamate-cysteine ligase regulatory (GCLM) using HepaRG (AID 2283500)
Summary of the method: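 Differentiated human HepaRG cells exposed 48 h in serum-free induction medium to 8-point half-log concentrations (top 100 uM, 0.5% DMSO), in duplicate. GCLM mRNA quantified by qRT-PCR, normalized to ACTB, GAPDH, POLR2A; bidirectional fitting versus DMSO.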

[4] = read-out: Glutathione S-transferase M3 (GSTM3), GSTM3 (gene 2947); test: LTEA_HepaRG_GSTM3: Life Technologies and Expression Analysis (LTEA) Assay for Glutathione S-transferase M3 (GSTM3) using HepaRG (AID 2283501)
Summary of the method: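 qRT-PCR read-out of GSTM3 transcript, normalized to three housekeeping genes, from human HepaRG cells after 48 h chemical exposure. Eight-point half-log series, top 100 uM, 0.5% DMSO vehicle; gain or loss fitted relative to DMSO baseline.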

[5] = read-out: HGF (gene 3082); test: LTEA_HepaRG_HGF: Life Technologies and Expression Analysis (LTEA) Assay for Hepatocyte Growth Facto (HGF) using HepaRG (AID 2283505)
Summary of the method: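 HepaRG, 48 h dosing, 8-pt half-log series from 100 uM in 0.5% DMSO, duplicates. Readout: TaqMan qRT-PCR of HGF mRNA, housekeeping-normalized; bidirectional curve fit vs DMSO baseline.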

[6] = read-out: Insulin Like Growth Factor 1 (IGF1), IGF1 (gene 3479); test: LTEA_HepaRG_IGF1: Life Technologies and Expression Analysis (LTEA) Assay for Insulin Like Growth Factor 1 (IGF1) using HepaRG (AID 2283506)
Summary of the method: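 Differentiated human HepaRG cells were dosed for 48 h in serum-free induction medium with 0.5% DMSO, eight half-log concentrations up to 100 uM, in duplicate. IGF1 mRNA was quantified by qRT-PCR normalized to ACTB, GAPDH, POLR2A; bidirectional fitting versus DMSO.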

[7] = read-out: Intercellular Adhesion Molecule 1 (ICAM1), ICAM1 (gene 3383); test: LTEA_HepaRG_ICAM1: Life Technologies and Expression Analysis (LTEA) Assay for Intercellular Adhesion Molecule 1 (ICAM1) using HepaRG (AID 2283507)
Summary of the method: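 HepaRG, 48 h exposure, 8-pt half-log series from 100 uM, 0.5% DMSO vehicle, duplicates. Readout: TaqMan qRT-PCR mRNA, housekeeping-normalized (ACTB/GAPDH/POLR2A). Bidirectional curve fit vs DMSO baseline.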

[8] = read-out: Insulin-like growth factor-binding protein 1 (IGFBP1), IGFBP1 (gene 3484); test: LTEA_HepaRG_IGFBP1: Life Technologies and Expression Analysis (LTEA) Assay for Insulin-like growth factor-binding protein 1 (IGFBP1) using HepaRG (AID 2283508)
Summary of the method: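 qRT-PCR mRNA read-out (TaqMan, Fluidigm array), normalised to three housekeeping genes; HepaRG cells, 48 h exposure, 8-pt half-log series from 100 uM, 0.5% DMSO vehicle; bidirectional curve fit vs DMSO baseline.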

[9] = read-out: Interleukin 6 (IL6), IL6 (gene 3569); test: LTEA_HepaRG_IL6: Life Technologies and Expression Analysis (LTEA) Assay for Interleukin 6 (IL6) using HepaRG (AID 2283509)
Summary of the method: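 HepaRG, ~100,000 cells/well, 48 h pre-culture; serum-free induction medium; cmpd 8-pt half-log from 100 uM, 0.5% DMSO, duplicate, 48 h. Lysis in RLT, TaqMan qRT-PCR; gain or loss vs DMSO.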

[10] = read-out: Interleukin 6 Receptor (IL6R), IL6R (gene 3570); test: LTEA_HepaRG_IL6R: Life Technologies and Expression Analysis (LTEA) Assay for Interleukin 6 Receptor (IL6R) using HepaRG (AID 2283510)
Summary of the method: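 Differentiated human HepaRG cells, plated 48 h then switched to serum-free induction medium, were dosed in duplicate for 48 h at eight half-log concentrations up to 100 uM in 0.5% DMSO. IL6R mRNA quantified by qRT-PCR, normalized to ACTB/GAPDH/POLR2A; bidirectional fit versus DMSO.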

[11] = read-out: Potassium channel subfamily K member 1 (KCNK1), KCNK1 (gene 3775); test: LTEA_HepaRG_KCNK1: Life Technologies and Expression Analysis (LTEA) Assay for Potassium channel subfamily K member 1 (KCNK1) using HepaRG (AID 2283511)
Summary of the method: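 Gain or loss of KCNK1 mRNA is the read-out, quantified by qRT-PCR against three housekeeping genes after 48 h chemical treatment of human HepaRG liver cells. Concentrations ran from 100 uM downward in half-log steps, vehicle 0.5% DMSO.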

[12] = read-out: Keratin 19 (KRT19), KRT19 (gene 3880); test: LTEA_HepaRG_KRT19: Life Technologies and Expression Analysis (LTEA) Assay for Keratin 19 (KRT19) using HepaRG (AID 2283512)
Summary of the method: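 HepaRG, 48 h chemical exposure, 8-pt half-log CRC from 100 uM, 0.5% DMSO vehicle, duplicates. Readout: TaqMan qRT-PCR of KRT19 mRNA, housekeeping-normalized (ACTB/GAPDH/POLR2A). Bidirectional fit vs DMSO baseline.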

[13] = read-out: JUN Transcription Factor, JUN (gene 3725); test: LTEA_HepaRG_JUN: Life Technologies and Expression Analysis (LTEA) Assay for JUN Transcription Factor using HepaRG (AID 2283513)
Summary of the method: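 Differentiated HepaRG cells were exposed to chemicals for 48 h in serum-free induction medium, 8 concentrations from 100 uM in half-log steps, 0.5% DMSO vehicle, in duplicate. JUN mRNA was quantified by TaqMan qRT-PCR, normalized to ACTB, GAPDH, POLR2A.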

[14] = read-out: Lipase C (LIPC), LIPC (gene 3990); test: LTEA_HepaRG_LIPC: Life Technologies and Expression Analysis (LTEA) Assay for Lipase C (LIPC) using HepaRG (AID 2283514)
Summary of the method: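 Read-out is LIPC transcript level by TaqMan qRT-PCR, normalized to three housekeeping genes, after 48 h chemical treatment of human HepaRG liver cells. Curves span eight concentrations topping at 100 uM; activity in either direction scored relative to 0.5% DMSO.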

[15] = read-out: Lipoprotein lipase (LPL), LPL (gene 4023); test: LTEA_HepaRG_LPL: Life Technologies and Expression Analysis (LTEA) Assay for Lipoprotein lipase (LPL) using HepaRG (AID 2283515)
Summary of the method: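 Read-out is LPL transcript level by qRT-PCR, normalized to three housekeeping genes and fitted bidirectionally against the DMSO control. Human HepaRG cells received chemicals for 48 h at up to 100 uM.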

[16] = read-out: MicroRNA 122 (MIR122), gene 406906; test: LTEA_HepaRG_MIR122: Life Technologies and Expression Analysis (LTEA) Assay for MicroRNA 122 (MIR122) using HepaRG (AID 2283516); also: the transcript read is the microRNA miR-122
Summary of the method: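 Differentiated human HepaRG cells were exposed 48 h in serum-free induction medium to eight half-log concentrations (top 100 uM, 0.5% DMSO). Transcript level was measured by TaqMan qRT-PCR, normalized to ACTB, GAPDH and POLR2A, and fitted bidirectionally versus DMSO.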

[17] = read-out: Heat shock 70 kDa protein 1 (HSPA1A), gene 3303; test: LTEA_HepaRG_HSPA1A: Life Technologies and Expression Analysis (LTEA) Assay for Heat shock 70 kDa protein 1 (HSPA1A) using HepaRG (AID 2283502)
Summary of the method: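 Differentiated human HepaRG cells in serum-free induction medium were exposed in duplicate for 48 h to eight concentrations (top 100 uM, half-log steps, 0.5% DMSO). HSPA1A mRNA was quantified by qRT-PCR, normalized to ACTB, GAPDH and POLR2A, and fitted bidirectionally against DMSO.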

[18] = read-out: 3-Hydroxy-3-Methylglutaryl-CoA Synthase 2 (HMGCS2), HMGCS2 (gene 3158); test: LTEA_HepaRG_HMGCS2: Life Technologies and Expression Analysis (LTEA) Assay for 3-Hydroxy-3-Methylglutaryl-CoA Synthase 2 (HMGCS2) using HepaRG (AID 2283504)
Summary of the method: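 qRT-PCR read-out of HMGCS2 transcript, normalised to three housekeeping genes, in HepaRG cells after 48 h chemical exposure. Eight-point curves from 100 uM, half-log dilutions, 0.5% DMSO vehicle; gain or loss fitted relative to DMSO baseline.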

[19] = read-out: Hypoxia-inducible factor 1-alpha (Homo sapiens) (UniProt Q16665); test: LTEA_HepaRG_HIF1A: Life Technologies and Expression Analysis (LTEA) Assay for Hypoxia-inducible factor 1 (HIF1A) Trancription factor using HepaRG (AID 2283503);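 also: HIF1A transcript by TaqMan qRT-PCR normalized to ACTB GAPDH and POLR2A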
Summary of the method: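 HepaRG, 48 h exposure, 8-pt half-log series from 100 uM, 0.5% DMSO vehicle, duplicates. Readout: HIF1A transcript by qRT-PCR (Fluidigm array), housekeeping-normalised. Bidirectional curve fit vs DMSO baseline.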

Measured: AC50

Hypoxia-inducible factor 1-alpha (Homo sapiens), sequence (Q16665 whole entry, looked up): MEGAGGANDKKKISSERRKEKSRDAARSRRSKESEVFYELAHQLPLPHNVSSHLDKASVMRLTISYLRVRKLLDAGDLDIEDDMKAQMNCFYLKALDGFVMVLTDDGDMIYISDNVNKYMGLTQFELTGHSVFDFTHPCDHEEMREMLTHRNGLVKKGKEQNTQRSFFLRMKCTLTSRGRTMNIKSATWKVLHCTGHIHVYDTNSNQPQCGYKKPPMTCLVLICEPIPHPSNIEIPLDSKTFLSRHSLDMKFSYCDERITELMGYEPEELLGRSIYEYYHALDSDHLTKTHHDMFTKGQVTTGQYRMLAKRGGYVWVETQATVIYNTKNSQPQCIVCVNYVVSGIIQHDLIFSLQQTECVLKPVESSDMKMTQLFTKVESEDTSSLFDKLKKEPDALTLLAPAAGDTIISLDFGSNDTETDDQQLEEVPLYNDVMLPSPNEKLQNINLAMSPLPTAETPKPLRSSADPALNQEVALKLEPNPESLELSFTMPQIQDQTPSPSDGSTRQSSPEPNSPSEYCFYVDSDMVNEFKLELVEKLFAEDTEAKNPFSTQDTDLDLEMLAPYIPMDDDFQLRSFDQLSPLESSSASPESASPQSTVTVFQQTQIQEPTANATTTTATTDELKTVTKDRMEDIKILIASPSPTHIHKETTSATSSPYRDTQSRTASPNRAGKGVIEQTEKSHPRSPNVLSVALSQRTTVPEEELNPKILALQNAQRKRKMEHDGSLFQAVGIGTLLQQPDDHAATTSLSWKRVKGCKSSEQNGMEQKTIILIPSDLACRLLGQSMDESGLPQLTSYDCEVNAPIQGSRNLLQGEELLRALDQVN

CC(=O)c1ccc2c(c1)[C@H](NC(=O)c1ccc(F)cc1)[C@@H](O)C(C)(C)O2
inactive: [1] | [2] | [3] | [4] | [5] | [6] | [7] | [8] | [9] | [10] | [11] | [12] | [13] | [14] | [15] | [16]

CCOC(=O)COc1ccc2c(c1)CC(NCC(O)c1cccc(Cl)c1)CC2 (stereo not given)
inactive: [1] | [2] | [3] | [4] | [17] | [18] | [5] | [6] | [7] | [8] | [9] | [10] | [11] | [13] | [15] | [16]
active: [12] 2.77 µM | [14] 45.8 µM

COCCOCCOCCOC
inactive: [1] | [2] | [3] | [4] | [19] | [18] | [5] | [6] | [7] | [8] | [9] | [10] | [11] | [12] | [13] | [14] | [15] | [16]

COC(=O)CC(=O)OC
inactive: [1] | [2] | [3] | [4] | [19] | [18] | [5] | [6] | [7] | [8] | [9] | [10] | [11] | [12] | [13] | [14] | [15] | [16]
